In PubChem BioAssay (NCI):
“And” between values parts separate entries of the source, which are not always exact repeats. Equal values may be shown once. The panel holds about 79,000 compounds, 15% with a hit somewhere; the sample as a whole holds those more often. Values without a mark were called inactive. The source made the active and inactive calls. Cut-off read from the data, not from the text of the source: active = growth inhibition above about 70%; inactive = the rest.

Key:
[1] = NCI Yeast Anticancer Drug Screen. Data for the rad50 strain (AID 155);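 note: 0% = growth of vehicle-only cultures of the same strain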; details: S. cerevisiae rad50 strain growth inhibition, active compounds read high; at 50.0 µM unless noted
How it was run: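 Readout: growth inhibition relative to vehicle-treated cultures. Compound exposure was carried out in a genetically defined yeast strain deficient in DNA damage repair.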

[2] = NCI Yeast Anticancer Drug Screen. Data for the mec2-1 strain (AID 157); details: S. cerevisiae mec2-1 strain, active compounds read high; at 50.0 µM unless noted
How it was run: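 Readout is yeast growth inhibition, normalised to vehicle-treated controls, in the mec2-1 strain exposed to compound.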

[3] = NCI Yeast Anticancer Drug Screen. Data for the sgs1 mgt1 strain (AID 161);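 note: 0% = growth of cultures given vehicle only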; details: S. cerevisiae sgs1 mgt1 strain, active compounds read high; at 50.0 µM unless noted
How it was run: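 Yeast cells carrying a defined DNA-repair defect were exposed to test compounds. Growth inhibition was measured relative to vehicle-treated controls.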

[4] = NCI Yeast Anticancer Drug Screen. Data for the cln2 rad14 strain (AID 165);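 note: 0% = growth equal to vehicle treated cultures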; details: S. cerevisiae cln2 rad14 strain, active compounds read high; at 50.0 µM unless noted
How it was run: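 Relative to vehicle controls, growth inhibition of compound-treated cln2 rad14 yeast was recorded.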

[5] = NCI Yeast Anticancer Drug Screen. Data for the bub3 strain (AID 167); details: S. cerevisiae bub3 mutant strain, active compounds read high; at 50.0 µM unless noted
How it was run: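 Readout: yeast growth inhibition, expressed relative to vehicle-only wells. The test organism is a mutant strain from a panel with lesions in DNA repair or checkpoint genes.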

[6] = NCI Yeast Anticancer Drug Screen. Data for the mlh1 rad18 strain (AID 175); details: S. cerevisiae mlh1 rad18 strain growth inhibition, active compounds read high; at 50.0 µM unless noted
How it was run: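 Test agents were incubated with a yeast strain of defined genotype (DNA damage repair defect). Inhibition of growth was derived by comparison with vehicle-exposed cultures.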

Structure (SMILES): Cc1ccc(-c2nc3ccc(Cl)cc3[nH]2)cc1
- growth inhibition [1]: -10.7%
- growth inhibition [2]: 9.1%
- growth inhibition [3]: 41.6%
- growth inhibition [4]: 17.1%
- growth inhibition [5]: 30.1%
- growth inhibition [6]: 42.1%

Structure (SMILES): O=c1[nH]c2ccc(O)cc2o1
- growth inhibition [1]: 33.2%
- growth inhibition [2]: 17.8%
- growth inhibition [3]: 27.6%
- growth inhibition [4]: -10.1%
- growth inhibition [5]: 12.9%
- growth inhibition [6]: 22.2%

Structure (SMILES): CCOc1ccc(N=Nc2c(N)nc(N)[nH]c2=O)cc1
- growth inhibition [1]: 26.3%
- growth inhibition [2]: 23.6%
- growth inhibition [3]: 17.4%
- growth inhibition [4]: 19.9%
- growth inhibition [5]: -1.25%
- growth inhibition [6]: 24.1%

Structure (SMILES): O=[N+]([O-])c1ccc(C[n+]2ccccc2)cc1
- growth inhibition [1]: -1.25% and 31.9%
- growth inhibition [2]: 13.2% and -3.9%
- growth inhibition [3]: -4.2% and -1.45%
- growth inhibition [4]: -15.8% and 16.4%
- growth inhibition [5]: -6.95% and -2.65%
- growth inhibition [6]: -18.2% and 13.7%

Structure (SMILES): C=C1C[C@@H](O)C[C@@]2(C)C[C@@H]3OC(=O)C(=C)[C@@H]3C[C@H]12
- growth inhibition [1]: -5.9%
- growth inhibition [2]: -3%
- growth inhibition [3]: 16.2%
- growth inhibition [4]: 14.2%
- growth inhibition [5]: -16.6%
- growth inhibition [6]: 19.9%

Structure (SMILES): C[C@]12CCC(=O)C=C1CC[C@H]1[C@@H]3CC[C@](O)(C(=O)CO)[C@@]3(C)CC(=O)[C@@]12SC(N)=O
- growth inhibition [1]: -4.6%
- growth inhibition [2]: 6.55%
- growth inhibition [3]: 3.9%
- growth inhibition [4]: 20.8%
- growth inhibition [5]: 6.1%
- growth inhibition [6]: -15.7%

Structure (SMILES): CCOC(=O)C1=CN=C2C(=O)N(c3ccccc3)N(C)C2(C)C1=N (centres undefined)
- growth inhibition [1]: -4.8%
- growth inhibition [2]: 0.95%
- growth inhibition [3]: -19.4%
- growth inhibition [4]: 10.8%
- growth inhibition [5]: -11.2%
- growth inhibition [6]: 12.9%

Structure (SMILES): CCOC(=O)CSCC(C)C(=O)OC (centres undefined)
- growth inhibition [1]: -0.3%
- growth inhibition [2]: -0.5%
- growth inhibition [3]: -2.7%
- growth inhibition [4]: 7.2%
- growth inhibition [5]: 2.5%
- growth inhibition [6]: 2.25%

Structure (SMILES): Nc1nc(=O)[nH]c(=O)[nH]1
- growth inhibition [1]: -5%
- growth inhibition [2]: -0.4%
- growth inhibition [3]: -7.05%
- growth inhibition [4]: -28.9%
- growth inhibition [5]: -14.6%
- growth inhibition [6]: 16.9%

Structure (SMILES): Cc1ccc(C2=Nc3ccccc3NC(=O)C2)cc1
- growth inhibition [1]: -2.6%
- growth inhibition [2]: -20.1%
- growth inhibition [3]: -12.6%
- growth inhibition [4]: 22.2%
- growth inhibition [5]: -7.35%
- growth inhibition [6]: -17.9%

Structure (SMILES): CCCCCCCCCC(=O)N1CCCC(C)C1 (centres undefined)
- growth inhibition [1]: 99.5% (active)
- growth inhibition [2]: 99.7% (active)
- growth inhibition [3]: 99.6% (active)
- growth inhibition [4]: 98.7% (active)
- growth inhibition [5]: 99.2% (active)
- growth inhibition [6]: 99.5% (active)

Structure (SMILES): CCOC(=O)c1[nH]c(=S)n(C)c1C(=O)OCC
- growth inhibition [1]: -12.9%
- growth inhibition [2]: 6.75%
- growth inhibition [3]: 29.1%
- growth inhibition [4]: -33%
- growth inhibition [5]: 8.1%
- growth inhibition [6]: 0.55%

Structure (SMILES): CC(C)N1CCN(c2ccncc2S(=O)(=O)N2CCCC2)CC1
- growth inhibition [1]: 2.7%
- growth inhibition [2]: 4.8%
- growth inhibition [3]: -4.65%
- growth inhibition [4]: -33.9%
- growth inhibition [5]: 1.35%
- growth inhibition [6]: 8.4%

Structure (SMILES): CSC(N)=Nc1cccc2ccccc12
- growth inhibition [1]: -44.2%
- growth inhibition [2]: -59%
- growth inhibition [3]: -40.5%
- growth inhibition [4]: -10.9%
- growth inhibition [5]: -34.2%
- growth inhibition [6]: -41%

Structure (SMILES): CCOP(=O)(OCC)/C(=C\n1c(=S)[nH]c2cc(C)ccc21)C(=O)OC
- growth inhibition [1]: -34.1%
- growth inhibition [2]: -27.7%
- growth inhibition [3]: 13.3%
- growth inhibition [4]: -4.4%
- growth inhibition [5]: -2.5%
- growth inhibition [6]: 31.3%

Structure (SMILES): Cc1ccc(S(=O)(=O)N2CCCSCC2)cc1
- growth inhibition [1]: -11.6%
- growth inhibition [2]: -6.7%
- growth inhibition [3]: -17.5%
- growth inhibition [4]: -6.95%
- growth inhibition [5]: -11.6%
- growth inhibition [6]: -16.1%

Structure (SMILES): COc1ccc(C)cc1NC(=O)OCCCl
- growth inhibition [1]: 3.1%
- growth inhibition [2]: 2.35%
- growth inhibition [3]: 2.65%
- growth inhibition [4]: 5.95%
- growth inhibition [5]: 11.1%
- growth inhibition [6]: -5.3%

Structure (SMILES): CN(C)N=Nc1ccc(S(C)(=O)=O)cc1
- growth inhibition [1]: 4.9%
- growth inhibition [2]: 0.6%
- growth inhibition [3]: 1.5%
- growth inhibition [4]: -22.1%
- growth inhibition [5]: 10.1%
- growth inhibition [6]: 8.1%

Structure (SMILES): CCOC(=O)C1=C(C)NC(c2ccco2)=C(C#N)C1c1cccc([N+](=O)[O-])c1 (centres undefined)
- growth inhibition [1]: 59.8%
- growth inhibition [2]: 33.4%
- growth inhibition [3]: 66%
- growth inhibition [4]: 68.7%
- growth inhibition [5]: 63.6%
- growth inhibition [6]: 70.8% (active)

Structure (SMILES): COc1cc(OC)c2c(c1)OC(c1cccnc1)C(c1ccccc1)C2=O (centres undefined)
- growth inhibition [1]: -5.2%
- growth inhibition [2]: -57.9%
- growth inhibition [3]: -5%
- growth inhibition [4]: -27.7%
- growth inhibition [5]: 12.5%
- growth inhibition [6]: 3.9%

Structure (SMILES): CCOc1ccc([N+](=O)[O-])cc1[N+](=O)[O-]
- growth inhibition [1]: 43.3%
- growth inhibition [2]: 2.1%
- growth inhibition [3]: -11.3%
- growth inhibition [4]: -55.5%
- growth inhibition [5]: -25.6%
- growth inhibition [6]: -2.6%

Structure (SMILES): O=c1[nH]c2cccc([N+](=O)[O-])c2c2ccccc12
- growth inhibition [1]: 5.85%
- growth inhibition [2]: 26.6%
- growth inhibition [3]: 14.1%
- growth inhibition [4]: 23%
- growth inhibition [5]: -6.35%
- growth inhibition [6]: 11.2%

Structure (SMILES): CCOC(=O)[C@H]1Nc2c(cccc2[N+](=O)[O-])C2c3ccccc3CC21 (some centres undefined)
- growth inhibition [1]: 48.5%
- growth inhibition [2]: 1.55%
- growth inhibition [3]: 8.6%
- growth inhibition [4]: 25.3%
- growth inhibition [5]: 9.5%
- growth inhibition [6]: 13.6%

Structure (SMILES): O=[N+]([O-])c1ccc(S(=O)(=O)O)cc1
- growth inhibition [1]: 43.6%
- growth inhibition [2]: 25.1%
- growth inhibition [3]: 37.5%
- growth inhibition [4]: -22.7%
- growth inhibition [5]: 9.65%
- growth inhibition [6]: 43.1%

Structure (SMILES): COc1ccc(C2=C(N)c3ncccc3C2=O)cc1
- growth inhibition [1]: 5.55%
- growth inhibition [2]: -5.05%
- growth inhibition [3]: 7.4%
- growth inhibition [4]: 4.65%
- growth inhibition [5]: 19.9%
- growth inhibition [6]: -70.3%

Structure (SMILES): CC1Sc2ccccc2-c2[nH]c3ccccc3c21 (centres undefined)
- growth inhibition [1]: 32.8%
- growth inhibition [2]: 49%
- growth inhibition [3]: 16%
- growth inhibition [4]: 5%
- growth inhibition [5]: 31.7%
- growth inhibition [6]: 66.1%

Structure (SMILES): Cc1ccc(S(=O)(=O)N(C)c2ccc3c(c2)C(=O)c2ccccc2-3)cc1
- growth inhibition [1]: 20.6%
- growth inhibition [2]: 14.2%
- growth inhibition [3]: 37%
- growth inhibition [4]: -44.5%
- growth inhibition [5]: 56%
- growth inhibition [6]: 26.4%

Structure (SMILES): COc1cccc(C(c2ccccc2)C(CC(=O)O)CC(=O)O)c1 (centres undefined)
- growth inhibition [1]: 8.8%
- growth inhibition [2]: 8.6%
- growth inhibition [3]: -12.8%
- growth inhibition [4]: 4%
- growth inhibition [5]: -2.1%
- growth inhibition [6]: -16.5%

Structure (SMILES): CCOC(=O)/C(=N/Nc1ccc(Cl)cc1)N1C(=S)C=C(C)NN(C)C1=S
- growth inhibition [1]: -6.35%
- growth inhibition [2]: -13.4%
- growth inhibition [3]: -22.1%
- growth inhibition [4]: -6.4%
- growth inhibition [5]: -4.8%
- growth inhibition [6]: 8.15%

Structure (SMILES): N/N=C1\CC2C3CC4(OCCO4)C4C3CC2C14 (centres undefined)
- growth inhibition [1]: 1.6%
- growth inhibition [2]: -4.7%
- growth inhibition [3]: 1.75%
- growth inhibition [4]: 6.55%
- growth inhibition [5]: -7.6%
- growth inhibition [6]: 0.15%

Structure (SMILES): CCOC(=O)/C(C#N)=C/c1ccc(C)cc1
- growth inhibition [1]: 10.4%
- growth inhibition [2]: 15.8%
- growth inhibition [3]: 11.2%
- growth inhibition [4]: 6.15%
- growth inhibition [5]: 22.3%
- growth inhibition [6]: 22.9%

Structure (SMILES): C=C1CCCC(C)(C)[C@@H]1CC/C(C)=C/Cn1c2cccc(=O)c-2nc2ccccc21
- growth inhibition [1]: 12.8%
- growth inhibition [2]: 6.75%
- growth inhibition [3]: 2.15%
- growth inhibition [4]: 2.4%
- growth inhibition [5]: -17.4%
- growth inhibition [6]: 19.2%

Structure (SMILES): O=C1NCC(CCl)O1 (centres undefined)
- growth inhibition [1]: 8.3%
- growth inhibition [2]: -12.2%
- growth inhibition [3]: -2.15%
- growth inhibition [4]: 9.3%
- growth inhibition [5]: 18.1%
- growth inhibition [6]: 1.9%

Structure (SMILES): C=CCCCCCCC=C
- growth inhibition [1]: -23.6%
- growth inhibition [2]: -43%
- growth inhibition [3]: -4.1%
- growth inhibition [4]: 2.45%
- growth inhibition [5]: -34.2%
- growth inhibition [6]: -19.4%

Structure (SMILES): N=c1ccccn1CC(O)COc1ccc(Cl)cc1 (centres undefined)
- growth inhibition [1]: 11.8%
- growth inhibition [2]: -10.1%
- growth inhibition [3]: -8.85%
- growth inhibition [4]: -17.9%
- growth inhibition [5]: -2.5%
- growth inhibition [6]: -16.6%

Structure (SMILES): CCCCCCN1COCC(COc2ccc(Cl)cc2)OC1 (centres undefined)
- growth inhibition [1]: 23.8%
- growth inhibition [2]: 18.8%
- growth inhibition [3]: 36.9%
- growth inhibition [4]: 22.1%
- growth inhibition [5]: 10.7%
- growth inhibition [6]: 50.1%

Structure (SMILES): Cc1ccc(NC(=O)CCCl)cc1
- growth inhibition [1]: 3.4%
- growth inhibition [2]: -1.55%
- growth inhibition [3]: 2.05%
- growth inhibition [4]: -19.1%
- growth inhibition [5]: -0.5%
- growth inhibition [6]: -14.3%

Structure (SMILES): CC(CC(C)C(=O)O)C(=O)O (centres undefined)
- growth inhibition [1]: -13.5%
- growth inhibition [2]: -28.2%
- growth inhibition [3]: -24.1%
- growth inhibition [4]: 0.4%
- growth inhibition [5]: -47.8%
- growth inhibition [6]: 3.25%

Structure (SMILES): N#Cc1nc(C2CC2)oc1N
- growth inhibition [1]: -18.7%
- growth inhibition [2]: -2.65%
- growth inhibition [3]: -22.9%
- growth inhibition [4]: 0.35%
- growth inhibition [5]: -25.2%
- growth inhibition [6]: 1.65%
